Measured values published in article PMC7862700, “An all-to-all approach to the identification of sequence-specific readers for epigenetic DNA modifications on cytosine”.

What was measured:
Assay in all cases: DAPPL (digital affinity profiling via proximity ligation, sequencing); 10 mM Tris-HCl pH 7.5, 50 mM NaCl, 1 mM DTT, 4% glycerol, room temperature, 30 min; GST-TFs on glutathione beads, 16-mer random dsDNA library, 0.1% formaldehyde crosslink after washing; high values mean tight binding
Conditions in all cases: protein: recombinant; tags: N-terminal GST; dsDNA, one strand shown
[1] = biological target: T1, FLI1 (Homo sapiens, UniProt Q01543 1-452)
T1 sequence: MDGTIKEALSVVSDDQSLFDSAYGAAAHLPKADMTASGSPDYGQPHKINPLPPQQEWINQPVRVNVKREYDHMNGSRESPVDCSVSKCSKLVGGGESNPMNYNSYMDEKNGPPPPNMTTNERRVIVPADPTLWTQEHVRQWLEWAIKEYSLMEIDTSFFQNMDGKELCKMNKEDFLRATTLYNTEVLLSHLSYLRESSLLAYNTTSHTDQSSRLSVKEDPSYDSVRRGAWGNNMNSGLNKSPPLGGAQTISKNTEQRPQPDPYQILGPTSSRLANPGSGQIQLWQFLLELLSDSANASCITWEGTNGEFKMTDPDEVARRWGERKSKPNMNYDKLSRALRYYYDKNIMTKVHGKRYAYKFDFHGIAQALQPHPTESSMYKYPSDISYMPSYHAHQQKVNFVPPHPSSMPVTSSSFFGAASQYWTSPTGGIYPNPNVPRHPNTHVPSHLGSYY
Outline: (§1)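 Human transcription factors were made in yeast as GST fusions, captured on glutathione beads and barcoded with DNA. With a tag-only sample included, the pool was incubated with 200 nmole of a random double-stranded 16-mer DNA library in Tris/NaCl/DTT/glycerol buffer at room temperature for 30 min, then crosslinked with 0.1% formaldehyde after washing, ligated by proximity, amplified and sequenced. For binding signal, each hexamer's read frequency for a factor is divided by its frequency for the tag-only sample.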

[2] = biological target: T2, ELK1 (Homo sapiens, UniProt P19419 1-428)
T2 sequence: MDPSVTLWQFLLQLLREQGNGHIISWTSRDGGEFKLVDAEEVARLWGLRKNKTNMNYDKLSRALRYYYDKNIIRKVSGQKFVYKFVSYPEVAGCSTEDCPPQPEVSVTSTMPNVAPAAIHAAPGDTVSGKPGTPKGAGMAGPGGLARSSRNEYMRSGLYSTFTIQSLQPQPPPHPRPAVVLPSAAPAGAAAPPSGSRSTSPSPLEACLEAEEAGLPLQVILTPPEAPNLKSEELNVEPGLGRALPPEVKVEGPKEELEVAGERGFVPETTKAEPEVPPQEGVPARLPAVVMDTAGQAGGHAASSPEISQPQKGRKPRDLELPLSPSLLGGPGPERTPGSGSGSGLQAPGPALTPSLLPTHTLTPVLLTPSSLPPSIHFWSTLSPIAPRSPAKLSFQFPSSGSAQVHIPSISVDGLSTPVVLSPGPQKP
Outline: as §1

[3] = biological target: T3, GABPA (Homo sapiens, UniProt Q06546 1-454)
T3 sequence: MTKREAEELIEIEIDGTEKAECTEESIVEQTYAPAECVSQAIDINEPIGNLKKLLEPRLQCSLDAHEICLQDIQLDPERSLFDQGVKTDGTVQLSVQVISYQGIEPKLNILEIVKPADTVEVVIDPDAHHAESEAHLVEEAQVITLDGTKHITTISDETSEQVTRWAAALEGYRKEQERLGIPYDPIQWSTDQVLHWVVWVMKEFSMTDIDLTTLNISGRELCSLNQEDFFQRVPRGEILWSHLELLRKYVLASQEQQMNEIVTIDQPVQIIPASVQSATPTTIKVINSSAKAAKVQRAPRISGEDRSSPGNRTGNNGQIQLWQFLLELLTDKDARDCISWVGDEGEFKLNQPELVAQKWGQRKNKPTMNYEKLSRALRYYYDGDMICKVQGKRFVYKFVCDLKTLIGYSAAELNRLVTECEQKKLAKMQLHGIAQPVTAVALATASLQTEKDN
Outline: as §1

[4] = biological target: T4, ERG (Homo sapiens, UniProt P11308 1-479)
T4 sequence: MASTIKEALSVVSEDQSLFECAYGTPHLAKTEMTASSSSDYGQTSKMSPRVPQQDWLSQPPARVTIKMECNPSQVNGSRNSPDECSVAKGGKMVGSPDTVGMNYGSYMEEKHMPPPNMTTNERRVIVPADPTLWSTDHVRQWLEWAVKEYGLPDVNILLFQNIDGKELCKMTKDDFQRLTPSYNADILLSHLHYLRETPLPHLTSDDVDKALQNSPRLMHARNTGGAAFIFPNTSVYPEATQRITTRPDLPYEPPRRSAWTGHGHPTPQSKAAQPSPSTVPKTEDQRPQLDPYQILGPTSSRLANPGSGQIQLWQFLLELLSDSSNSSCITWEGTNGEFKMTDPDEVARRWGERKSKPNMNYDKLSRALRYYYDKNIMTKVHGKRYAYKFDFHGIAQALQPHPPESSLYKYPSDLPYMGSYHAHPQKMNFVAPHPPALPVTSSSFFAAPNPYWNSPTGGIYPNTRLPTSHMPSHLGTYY
Outline: as §1

[5] = biological target: ELF1 (Homo sapiens, UniProt P32519 1-619)
Outline: as §1

[6] = biological target: T5, EHF (Homo sapiens, UniProt Q9NZC4 1-300)
T5 sequence: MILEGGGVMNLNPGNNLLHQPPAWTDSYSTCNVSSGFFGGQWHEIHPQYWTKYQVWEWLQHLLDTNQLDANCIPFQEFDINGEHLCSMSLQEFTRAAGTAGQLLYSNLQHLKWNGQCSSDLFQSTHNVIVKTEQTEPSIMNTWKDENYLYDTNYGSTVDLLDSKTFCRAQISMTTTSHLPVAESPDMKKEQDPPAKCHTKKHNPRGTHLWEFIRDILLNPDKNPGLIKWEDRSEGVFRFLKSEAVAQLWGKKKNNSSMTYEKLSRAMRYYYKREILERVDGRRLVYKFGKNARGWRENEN
Outline: as §1

[7] = biological target: SPI1 (Homo sapiens, UniProt P17947 1-270)
Outline: as §1

[8] = biological target: SPIB (Homo sapiens, UniProt Q01892 1-262)
Outline: as §1

[9] = biological target: T6, ELK3 (Homo sapiens, UniProt P41970 1-407)
T6 sequence: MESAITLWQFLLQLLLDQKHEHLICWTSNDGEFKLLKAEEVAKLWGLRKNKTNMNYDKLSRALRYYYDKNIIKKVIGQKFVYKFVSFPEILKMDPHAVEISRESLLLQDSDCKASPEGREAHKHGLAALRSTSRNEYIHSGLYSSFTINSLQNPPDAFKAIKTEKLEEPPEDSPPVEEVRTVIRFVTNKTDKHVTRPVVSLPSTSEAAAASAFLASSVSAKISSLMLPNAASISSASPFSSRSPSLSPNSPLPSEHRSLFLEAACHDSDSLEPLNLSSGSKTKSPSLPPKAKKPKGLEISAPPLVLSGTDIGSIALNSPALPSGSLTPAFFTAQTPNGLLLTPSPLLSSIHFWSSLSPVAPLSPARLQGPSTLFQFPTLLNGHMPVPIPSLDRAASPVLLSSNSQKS
Outline: as §1

ELF1, sequence (P32519 whole entry): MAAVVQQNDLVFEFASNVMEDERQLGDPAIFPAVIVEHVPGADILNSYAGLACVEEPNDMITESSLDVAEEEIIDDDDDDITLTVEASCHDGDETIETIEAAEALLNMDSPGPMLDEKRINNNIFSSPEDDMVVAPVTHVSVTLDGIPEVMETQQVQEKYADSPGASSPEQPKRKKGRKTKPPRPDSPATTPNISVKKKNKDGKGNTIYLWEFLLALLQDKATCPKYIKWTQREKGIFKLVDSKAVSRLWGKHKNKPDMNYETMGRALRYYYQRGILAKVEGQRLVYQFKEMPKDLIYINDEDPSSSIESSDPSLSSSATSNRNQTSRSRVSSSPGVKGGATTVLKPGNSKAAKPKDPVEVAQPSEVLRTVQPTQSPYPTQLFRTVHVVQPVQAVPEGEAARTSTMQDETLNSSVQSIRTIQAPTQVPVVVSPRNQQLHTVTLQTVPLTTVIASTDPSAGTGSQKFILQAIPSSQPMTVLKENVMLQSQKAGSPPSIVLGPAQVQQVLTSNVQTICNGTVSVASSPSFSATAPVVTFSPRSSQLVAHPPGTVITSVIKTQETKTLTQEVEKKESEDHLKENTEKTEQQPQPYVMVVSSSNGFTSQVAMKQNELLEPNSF
SPIB, sequence (Q01892 whole entry): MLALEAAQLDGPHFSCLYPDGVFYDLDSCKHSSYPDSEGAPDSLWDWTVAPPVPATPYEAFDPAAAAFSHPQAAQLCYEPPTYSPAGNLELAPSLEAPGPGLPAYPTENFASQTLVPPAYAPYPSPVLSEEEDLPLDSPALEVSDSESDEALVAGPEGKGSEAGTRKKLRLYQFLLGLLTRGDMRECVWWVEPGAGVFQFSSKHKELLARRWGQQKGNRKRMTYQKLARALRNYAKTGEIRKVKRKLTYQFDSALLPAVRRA

With TGGCAA the binding signal [1] was 1.23 fold enrichment (6-mer frequency, TF over GST control), the binding signal [2] was 1.21 fold enrichment (6-mer frequency, TF over GST control) and the binding signal [3] was 1.22 fold enrichment (6-mer frequency, TF over GST control). The binding signal [4] was 1.15 fold enrichment (6-mer frequency, TF over GST control), the binding signal [5] was 1.2 fold enrichment (6-mer frequency, TF over GST control) and the binding signal [6] was 1.16 fold enrichment (6-mer frequency, TF over GST control). For the same sequence, the binding signal [7] was 1.2 fold enrichment (6-mer frequency, TF over GST control), the binding signal [8] was 1.32 fold enrichment (6-mer frequency, TF over GST control) and the binding signal [9] was 1.11 fold enrichment (6-mer frequency, TF over GST control).
In the case of CCCCGG, the binding signal [1] is reported as 1.19 fold enrichment (6-mer frequency, TF over GST control), the binding signal [2] is reported as 1.18 fold enrichment (6-mer frequency, TF over GST control) and the binding signal [3] is reported as 1.15 fold enrichment (6-mer frequency, TF over GST control). For the same sequence, the binding signal [4] was 1.3 fold enrichment (6-mer frequency, TF over GST control), the binding signal [5] was 1.22 fold enrichment (6-mer frequency, TF over GST control) and the binding signal [6] was 1.24 fold enrichment (6-mer frequency, TF over GST control). For the same sequence, the binding signal [7] was 1.16 fold enrichment (6-mer frequency, TF over GST control), the binding signal [8] was 1.27 fold enrichment (6-mer frequency, TF over GST control) and the binding signal [9] was 1.2 fold enrichment (6-mer frequency, TF over GST control).
In the case of CCCCCG, the binding signal [1] is reported as 1.21 fold enrichment (6-mer frequency, TF over GST control), the binding signal [2] is reported as 1.09 fold enrichment (6-mer frequency, TF over GST control) and the binding signal [3] is reported as 1.03 fold enrichment (6-mer frequency, TF over GST control). The binding signal [4] was 1.18 fold enrichment (6-mer frequency, TF over GST control), the binding signal [5] was 1.1 fold enrichment (6-mer frequency, TF over GST control) and the binding signal [6] was 1.1 fold enrichment (6-mer frequency, TF over GST control). The binding signal [7] was 1.08 fold enrichment (6-mer frequency, TF over GST control), the binding signal [8] was 1.09 fold enrichment (6-mer frequency, TF over GST control) and the binding signal [9] was 1.07 fold enrichment (6-mer frequency, TF over GST control).
For TCCCGA, the binding signal [1] was 1.39 fold enrichment (6-mer frequency, TF over GST control), the binding signal [2] was 1.23 fold enrichment (6-mer frequency, TF over GST control) and the binding signal [3] was 1.47 fold enrichment (6-mer frequency, TF over GST control). For the same sequence, the binding signal [4] was 1.27 fold enrichment (6-mer frequency, TF over GST control), the binding signal [5] was 1.31 fold enrichment (6-mer frequency, TF over GST control) and the binding signal [6] was 1.36 fold enrichment (6-mer frequency, TF over GST control). For the same sequence, the binding signal [7] was 1.37 fold enrichment (6-mer frequency, TF over GST control), the binding signal [8] was 1.41 fold enrichment (6-mer frequency, TF over GST control) and the binding signal [9] was 1.35 fold enrichment (6-mer frequency, TF over GST control).
In the case of GGATGT, the binding signal [1] is reported as 1.5 fold enrichment (6-mer frequency, TF over GST control), the binding signal [2] is reported as 1.7 fold enrichment (6-mer frequency, TF over GST control) and the binding signal [3] is reported as 1.39 fold enrichment (6-mer frequency, TF over GST control). The binding signal [4] was 1.82 fold enrichment (6-mer frequency, TF over GST control), the binding signal [5] was 1.44 fold enrichment (6-mer frequency, TF over GST control) and the binding signal [6] was 1.74 fold enrichment (6-mer frequency, TF over GST control). The binding signal [7] was 1.53 fold enrichment (6-mer frequency, TF over GST control), the binding signal [8] was 1.61 fold enrichment (6-mer frequency, TF over GST control) and the binding signal [9] was 1.65 fold enrichment (6-mer frequency, TF over GST control).
For TTGATC, the binding signal [1] was 1.21 fold enrichment (6-mer frequency, TF over GST control), the binding signal [2] was 1.22 fold enrichment (6-mer frequency, TF over GST control) and the binding signal [3] was 1.21 fold enrichment (6-mer frequency, TF over GST control). The binding signal [4] was 1.19 fold enrichment (6-mer frequency, TF over GST control), the binding signal [5] was 1.21 fold enrichment (6-mer frequency, TF over GST control) and the binding signal [6] was 1.12 fold enrichment (6-mer frequency, TF over GST control). The binding signal [7] was 1.23 fold enrichment (6-mer frequency, TF over GST control), the binding signal [8] was 1.3 fold enrichment (6-mer frequency, TF over GST control) and the binding signal [9] was 1.26 fold enrichment (6-mer frequency, TF over GST control).
In the case of CAAGTA, the binding signal [1] is reported as 1.09 fold enrichment (6-mer frequency, TF over GST control), the binding signal [2] is reported as 1.06 fold enrichment (6-mer frequency, TF over GST control) and the binding signal [3] is reported as 1.19 fold enrichment (6-mer frequency, TF over GST control). The binding signal [4] was 1.03 fold enrichment (6-mer frequency, TF over GST control), the binding signal [5] was 1.03 fold enrichment (6-mer frequency, TF over GST control) and the binding signal [6] was 1.1 fold enrichment (6-mer frequency, TF over GST control). The binding signal [7] was 1.07 fold enrichment (6-mer frequency, TF over GST control), the binding signal [8] was 1.01 fold enrichment (6-mer frequency, TF over GST control) and the binding signal [9] was 1.17 fold enrichment (6-mer frequency, TF over GST control).
